The sample as a whole holds a higher share of hits than the screen did.
Tgondii IFNg: T. gondii growth inhibition with IFN-gamma, primary screen, cell-based; Toxoplasma gondii growth in IFN-gamma-treated host cells; hits give low values; activity change, negative = inhibition, % (concentration not given with the values); hit rate 3.8% among 69,000; AID 1259416, 2018; in the data active = activity change below about -70%, passing the limit was not always enough;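 note: host cells are HeLa cells infected with Toxoplasma gondii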
Each line names hits and unclear results; the compound was inactive in the other large screens.

Cc1ccc2[nH]cc(-c3cccc(-n4cnnc4)c3)c2c1	none
Cc1onc(-c2ccccc2)c1CNC(=O)C1CCN(c2nccc(C(F)(F)F)n2)CC1	none
COc1ccc(S(=O)(=O)N2CCC3(CC2)Nc2ccc(Cl)cc2-n2cccc23)cc1	none
Cc1ccc(C)c(-c2[nH]ncc2CN(C)Cc2cnn(C)c2C)c1	none
O=C(Cn1c(=O)c(S(=O)(=O)c2ccccc2)cc2ccccc21)NCc1ccccc1	none
O=C(O)c1cc(-c2ccoc2)cc(S(=O)(=O)N2CCCC2)c1	none
CS(=O)(=O)N1CCc2ccc(=O)n(Cc3cccnc3)c2CC1	none
CCS(=O)(=O)N1CCC2(CC1)OC(=O)C(C)=C2C(=O)Nc1cc(F)ccc1F	none
Cc1ccccc1NC(=O)C(=O)NCCc1sc(-c2cccc(F)c2)nc1C	none
Cc1cccc(S(=O)(=O)N2CCc3nc(-c4ccccc4)sc3C2)c1	none
COc1ccc(N2CCCC3(CN(C(=O)NC4CC4)CCO3)C2)cc1 (stereo not drawn)	none
Cc1ccc(NC(=O)CN2CCC3(CC2)N=C(c2cccc(Cl)c2)C(=O)N3)cc1	none
Cn1nnnc1SCC(=O)N1CCOCC1	none
N#Cc1ccc(Cn2nc(-c3nccc4ccccc34)oc2=O)cc1	none
Fc1cccc(CN2CCN(Cc3ccc4cccc(Cl)c4n3)CC2)c1	none
Nc1nc(NCCc2ccc(O)cc2)nc2nc(-c3ccco3)nn12	Tgondii IFNg -80
CN(C)CCCN(Cc1ccsc1)Cc1ccccn1	none
O=c1[nH]nc(C(F)(F)F)n2cccc12	Tgondii IFNg -103.8
Cc1oc(-c2cccc(Cl)c2)nc1Cn1nnc(C(=O)Nc2cccc(Cl)c2)c1C	Tgondii IFNg -86.1
O=c1n(Cc2ccncc2)nc(C(F)(F)F)c2cccn12	none
Cn1cccc1C1(O)CCCC2CN(C(=O)c3n[nH]c(=O)c4ccccc34)CC21 (stereo not drawn)	none
O=C(Nc1cnc2n1CCCC2)C1CC12CCC2 (stereo not drawn)	none
CCc1ccccc1C(=O)N1CCC(Cc2cccc(C(=O)O)c2)CC1	none
C[C@@H]1CN([C@@H](C)CO)C(=O)CCCn2nncc2CO[C@H]1CN(C)C(=O)c1cc(-c2ccccc2)on1	none
CC(C)CCN1C2(CCN(C(=O)N3CCOCC3)C2)c2ccccc2S1(=O)=O (stereo not drawn)	none
O=C(Nc1ccccc1F)c1c(O)c2cccnc2n(-c2cccc(F)c2)c1=O	none
COc1ccc(-n2cc(CN(C)Cc3nonc3C)c(-c3cccc(F)c3)n2)cc1	none
Cc1cccc(-c2nc(CCNC(=O)c3cccc(C(F)(F)F)c3)cs2)c1	none
O=C(O)/C=C/c1ccc(-c2ccc(O)c(C34CC5CC(CC(C5)C3)C4)c2)cc1	Tgondii IFNg -78.7
CN1CCN(c2cc(C(=O)NCCS(=O)(=O)c3ccc(F)cc3)ccn2)CC1	none
O=C(NCCN1CCOCC1)c1csc(-c2ccc(N3CCCC3)nc2)n1	Tgondii IFNg -99.6
O=c1cc(-c2ccccc2)oc2cc(O)ccc12	none
CNC(=O)[C@@H]1CC2CN(S(=O)(=O)c3ccc(C)c(F)c3)CC2N1C (stereo partly drawn)	Tgondii IFNg -93
COC(=O)c1ccc(NC(=O)CSc2nnc3c(n2)[nH]c2ccc(F)cc23)cc1	Tgondii IFNg -70
COc1ccc(-c2ccccc2-c2nnc(C)s2)cn1	none
O=C1Cc2cc(N3CC(C(=O)O)CC3=O)ccc2N1 (stereo not drawn)	none
O=C(Cc1ccc2c(c1)OCO2)N1CCC(CO)(Cc2ccccc2)CC1	none
COc1ccc(S(=O)(=O)N(C)C[C@H]2Oc3c(NC(=O)c4nc5ccccc5s4)cccc3C(=O)N([C@@H](C)CO)C[C@@H]2C)cc1	Tgondii IFNg -78
O=C(CCn1cncn1)N1CCC(Cc2nncn2-c2ccccc2)CC1	none
N#Cc1c(=O)[nH]c(O)c2c(=N)oc3ccc(Cl)cc3c12	none
COc1ccc(-c2nc(N3CCN(c4ccccc4)CC3)c3ccccc3n2)cc1	none
O=C(c1ccc2c(c1)OCO2)N1CC[C@@H]2[C@H](CO)Nc3ccc(C#Cc4ccccc4)cc3[C@@H]21	none
CCn1c(C2CCCNC2)nn(Cc2cnn(-c3ccccc3F)c2)c1=O (stereo not drawn)	none
O=C(NCc1cccc(Cl)c1)c1c(O)c2cccnc2n(-c2ccccc2)c1=O	Tgondii IFNg -83.1
CN(C)S(=O)(=O)c1ccc(CCC(=O)Nc2ccc3ncn(C)c3c2)cc1	none
O=S(=O)(c1ccccc1F)N1CCC(c2nc3ccc(-c4ccncc4)cn3n2)CC1	none
O=C(O)CCCNC(=O)c1cccnc1	none
CCc1ccc(C2c3[nH]c4ccccc4c3CCN2C(=O)CSC)cc1 (stereo not drawn)	none
CCOc1ccc(NC(=O)Nc2ccc(-c3nc(-c4ccc(C)cc4C)co3)cc2)cc1	none
c1ccc2c(c1)CN(c1ncnc3c1CCNC3)CCO2	none
Cc1cc(=O)[nH]c(SCC(=O)Nc2ccc(N3CCOCC3)c(Cl)c2)n1	none
CC(C)NC(=O)C1CC(=O)N(CCc2c[nH]c3ccc(F)cc23)C1 (stereo not drawn)	none
CCOc1ccccc1-c1noc(-c2nnn(Cc3nc(-c4ccc(C)cc4)oc3C)c2C)n1	none
COc1ccccc1CCC(=O)Nc1ccc2c(c1)CCC(=O)N2C	none
O=c1ccc2cc(S(=O)(=O)Nc3ccc4c(c3)OCO4)ccc2[nH]1	none
COc1ccc(C2c3[nH]c4ccccc4c3CCN2C(=O)c2ccc(N(C)C)cc2)cc1 (stereo not drawn)	none
COCC(=O)N[C@H]1CN(Cc2scnc2C)C[C@H]2CCCO[C@H]21	Tgondii IFNg -81

High-throughput results deposited in PubChem by Broad Institute.
